Holding throughout (conditions): mRNA level, 48 h; actives raise or lower the signal
Read-out in assay [1]: Alkaline Phosphatase, Placental (ALPP) gene, ALPP (gene 250)
In words: LTEA_HepaRG_ALPP: Life Technologies and Expression Analysis (LTEA) Assay for Alkaline Phosphatase, Placental (ALPP) gene using HepaRG (AID 2283468). In a few lines:
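ALPP transcript level, measured by qRT-PCR and normalized to three housekeeping genes (ACTB, GAPDH, POLR2A), after 48 h dosing of differentiated HepaRG in serum-free induction medium. Top concentration 100 uM with half-log dilutions (8 points, 0.5% DMSO, duplicates); bidirectional fitting relative to DMSO.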

Read-out in assay [2]: Bcl-2 (BAD) gene, BAD (gene 572)
Kind of assay: LTEA_HepaRG_BAD: Life Technologies and Expression Analysis (LTEA) Assay for Bcl-2 (BAD) gene using HepaRG (AID 2283469). In a few lines: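 Differentiated human HepaRG cells in serum-free induction medium were exposed in duplicate for 48 h to eight concentrations (top 100 uM, half-log steps, 0.5% DMSO). BAD mRNA was quantified by qRT-PCR normalised to ACTB, GAPDH and POLR2A, with bidirectional fitting versus DMSO.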

Read-out in assay [3]: Bcl-2 (BAX) gene, BAX (gene 581)
Kind of assay: LTEA_HepaRG_BAX: Life Technologies and Expression Analysis (LTEA) Assay for Bcl-2 (BAX) gene using HepaRG (AID 2283470). The method in brief: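 Differentiated HepaRG cells exposed 48 h in serum-free induction medium, eight half-log concentrations from 100 uM, in duplicate, 0.5% DMSO vehicle. BAX mRNA by TaqMan qRT-PCR, normalised to ACTB, GAPDH and POLR2A.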

Read-out in assay [4]: Alpha-fetoprotein (AFP) gene, AFP (gene 174)
Kind of assay: LTEA_HepaRG_AFP: Life Technologies and Expression Analysis (LTEA) Assay for Alpha-fetoprotein (AFP) gene using HepaRG (AID 2283472). The method in brief: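 Differentiated human HepaRG cells exposed 48 h in serum-free induction medium, 8-point half-log series from 100 uM in 0.5% DMSO, duplicate. AFP mRNA by qRT-PCR, normalized to ACTB, GAPDH, POLR2A; bidirectional fit vs DMSO.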

Read-out in assay [5]: BCL2L11 (gene 10018)
In words: LTEA_HepaRG_BCL2L11: Life Technologies and Expression Analysis (LTEA) Assay for Bcl-2 (BCL2L11) gene using HepaRG (AID 2283473). The method in brief: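 BCL2L11 transcript levels are measured by Fluidigm qRT-PCR, normalized to three housekeeping genes. HepaRG cultures were plated 48 h, then treated 48 h with test chemical (top 100 uM, half-log, 0.5% DMSO vehicle); curves were fitted bidirectionally against DMSO.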

Read-out in assay [6]: Apolipoprotein A-V (APOA5) gene, APOA5 (gene 116519)
In words: LTEA_HepaRG_APOA5: Life Technologies and Expression Analysis (LTEA) Assay for Apolipoprotein A-V (APOA5) gene using HepaRG (AID 2283474). The method in brief:
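APOA5 transcript levels were quantified by qRT-PCR, normalized to three housekeeping genes, after 48 h chemical treatment of HepaRG cells (8 points, 100 uM maximum, half-log steps, 0.5% DMSO). Curves fitted in both directions against vehicle.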

Read-out in assay [7]: Apoptosis regulator Bcl-2 (Homo sapiens) (UniProt P10415)
In words: LTEA_HepaRG_BCL2: Life Technologies and Expression Analysis (LTEA) Assay for Bcl-2 gene using HepaRG (AID 2283475). In a few lines:
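Differentiated human HepaRG cells in serum-free induction medium exposed 48 h, in duplicate, to 8-point half-log series from 100 uM in 0.5% DMSO. BCL2 mRNA by qRT-PCR (TaqMan/Fluidigm), normalized to ACTB, GAPDH, POLR2A; bidirectional fit against DMSO.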

Read-out in assay [8]: Bcl-2 (BID) gene, BID (gene 637)
Kind of assay: LTEA_HepaRG_BID: Life Technologies and Expression Analysis (LTEA) Assay for Bcl-2 (BID) gene using HepaRG (AID 2283476). In a few lines: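 Gene expression by qRT-PCR in HepaRG cells after 48 h exposure, duplicate wells, eight half-log concentrations topping at 100 uM in 0.5% DMSO. Normalized to ACTB, GAPDH, POLR2A; bidirectional fitting relative to DMSO.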

Read-out in assay [9]: Caspase-3 (Homo sapiens) (UniProt P42574)
Kind of assay: LTEA_HepaRG_CASP3: Life Technologies and Expression Analysis (LTEA) Assay for cysteine-aspartic acid protease (CASP3) using HepaRG (AID 2283477). The method in brief:
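Expression of CASP3 was quantified by TaqMan qRT-PCR against three housekeeping genes (ACTB, GAPDH, POLR2A), bidirectionally versus 0.5% DMSO. HepaRG cultures received compounds in duplicate, top 100 uM with half-log steps, for 48 h in serum-free induction medium.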

Read-out in assay [10]: Cytochrome P450 (CYP24A1), CYP24A1 (gene 1591)
Kind of assay: LTEA_HepaRG_CYP24A1: Life Technologies and Expression Analysis (LTEA) Assay for Cytochrome P450 (CYP24A1) using HepaRG (AID 2283478). In a few lines: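 mRNA of CYP24A1 quantified by TaqMan qRT-PCR (ACTB/GAPDH/POLR2A normalization) after 48 h chemical exposure of HepaRG cells, top concentration 100 uM, half-log steps, 0.5% DMSO vehicle, duplicates. Curves fitted bidirectionally against DMSO baseline.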

Read-out in assay [11]: Cytochrome P450 (CYP1A2), CYP1A2 (gene 1544)
Kind of assay: LTEA_HepaRG_CYP1A2: Life Technologies and Expression Analysis (LTEA) Assay for Cytochrome P450 (CYP1A2) using HepaRG (AID 2283479). The method in brief:
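CYP1A2 transcript measured by TaqMan qRT-PCR against three housekeeping genes after 48-hour chemical exposure of HepaRG cells. Eight-point half-log series topping at 100 uM in 0.5% DMSO, duplicates; gain or loss fitted relative to vehicle.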

Read-out in assay [12]: cysteine-aspartic acid protease (CASP8), CASP8 (gene 841)
Kind of assay: LTEA_HepaRG_CASP8: Life Technologies and Expression Analysis (LTEA) Assay for cysteine-aspartic acid protease (CASP8) using HepaRG (AID 2283480). The method in brief: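 Differentiated human HepaRG cells, plated 48 h then switched to serum-free induction medium, were exposed in duplicate for 48 h to 8 half-log concentrations up to 100 uM in 0.5% DMSO. CASP8 mRNA was quantified by qRT-PCR, normalized to ACTB/GAPDH/POLR2A.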

Read-out in assay [13]: Cytochrome P450 (CYP2B6), CYP2B6 (gene 1555)
Kind of assay: LTEA_HepaRG_CYP2B6: Life Technologies and Expression Analysis (LTEA) Assay for Cytochrome P450 (CYP2B6) using HepaRG (AID 2283481). In a few lines:
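CYP2B6 transcript level quantified by qRT-PCR against three housekeeping genes, fitted bidirectionally relative to DMSO. HepaRG cultures received chemicals for 48 h, 8-point half-log series from 100 uM in 0.5% DMSO, duplicate wells, serum-free induction medium.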

Read-out in assay [14]: Cytochrome P450 2C19 (Homo sapiens) (UniProt P33261)
In words: LTEA_HepaRG_CYP2C19: Life Technologies and Expression Analysis (LTEA) Assay for CYP2C19 using HepaRG (AID 2283482). In a few lines: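 CYP2C19 transcript levels by qRT-PCR, normalized to three housekeeping genes, in HepaRG cells after 48 h chemical exposure. Eight-point half-log series topping at 100 uM, 0.5% DMSO vehicle. Increases and decreases both fitted against DMSO.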

Read-out in assay [15]: CYP2C8 (gene 1558)
In words: LTEA_HepaRG_CYP2C8: Life Technologies and Expression Analysis (LTEA) Assay for CYP2C8 using HepaRG (AID 2283483). In a few lines:
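Differentiated human HepaRG cells were exposed for 48 h in serum-free induction medium to eight half-log concentrations up to 100 uM in 0.5% DMSO, in duplicate. CYP2C8 mRNA was measured by TaqMan qRT-PCR, normalized to ACTB, GAPDH and POLR2A, and fitted bidirectionally against DMSO.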

Read-out in assay [16]: CYP2C9 (gene 1559)
Kind of assay: LTEA_HepaRG_CYP2C9: Life Technologies and Expression Analysis (LTEA) Assay for CYP2C9 using HepaRG (AID 2283484). In a few lines: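 Differentiated human HepaRG cells were exposed 48 h in serum-free induction medium to eight half-log concentrations up to 100 uM in 0.5% DMSO. CYP2C9 mRNA was measured by qRT-PCR, normalized to ACTB, GAPDH and POLR2A, and fitted bidirectionally against DMSO.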

Read-out in assay [17]: CYP2E1 (gene 1571)
In words: LTEA_HepaRG_CYP2E1: Life Technologies and Expression Analysis (LTEA) Assay for CYP2E1 using HepaRG (AID 2283485). In a few lines:
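HepaRG cells, plated 48 h, then exposed 48 h in serum-free induction medium to eight half-log concentrations from 100 uM in 0.5% DMSO, duplicate. CYP2E1 mRNA by qRT-PCR, normalized to ACTB/GAPDH/POLR2A; bidirectional fit versus DMSO.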

Read-out in assay [18]: CYP4A11 (gene 1579)
In words: LTEA_HepaRG_CYP4A11: Life Technologies and Expression Analysis (LTEA) Assay for CYP4A11 using HepaRG (AID 2283486). In a few lines: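 Readout is CYP4A11 transcript level by qRT-PCR, normalized to three housekeeping genes and fitted bidirectionally against 0.5% DMSO. Human HepaRG cells were treated 48 h, in duplicate, with an 8-point half-log series topping at 100 uM.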

Read-out in assay [19]: Cytochrome P450 3A4 (Homo sapiens) (UniProt P08684)
In words: LTEA_HepaRG_CYP3A4: Life Technologies and Expression Analysis (LTEA) Assay for CYP3A4 using HepaRG (AID 2283487). In a few lines:
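In a human hepatic line (HepaRG), duplicate wells were treated 48 h with up to 100 uM chemical in half-log dilutions. Endpoint: CYP3A4 mRNA induction or loss relative to 0.5% DMSO vehicle, by qRT-PCR.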

Read-out in assay [20]: adenosine kinase (ADK) gene, ADK (gene 132)
In words: LTEA_HepaRG_ADK: Life Technologies and Expression Analysis (LTEA) Assay for adenosine kinase (ADK) gene using HepaRG (AID 2283471). The method in brief:
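Following 48 h exposure of HepaRG cells in 0.5% DMSO (top concentration 100 uM, duplicate wells), ADK mRNA induction or suppression was measured by qRT-PCR, normalised to ACTB/GAPDH/POLR2A, and fitted bidirectionally relative to vehicle.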

Activity calls are given as the source filed them. Rule for the calls: active = hit-call score of the fitted dose curve at least 0.9, where 1 is the maximum; inactive = score below 0.9.

Cytochrome P450 3A4 (Homo sapiens), sequence (P08684 whole entry, looked up): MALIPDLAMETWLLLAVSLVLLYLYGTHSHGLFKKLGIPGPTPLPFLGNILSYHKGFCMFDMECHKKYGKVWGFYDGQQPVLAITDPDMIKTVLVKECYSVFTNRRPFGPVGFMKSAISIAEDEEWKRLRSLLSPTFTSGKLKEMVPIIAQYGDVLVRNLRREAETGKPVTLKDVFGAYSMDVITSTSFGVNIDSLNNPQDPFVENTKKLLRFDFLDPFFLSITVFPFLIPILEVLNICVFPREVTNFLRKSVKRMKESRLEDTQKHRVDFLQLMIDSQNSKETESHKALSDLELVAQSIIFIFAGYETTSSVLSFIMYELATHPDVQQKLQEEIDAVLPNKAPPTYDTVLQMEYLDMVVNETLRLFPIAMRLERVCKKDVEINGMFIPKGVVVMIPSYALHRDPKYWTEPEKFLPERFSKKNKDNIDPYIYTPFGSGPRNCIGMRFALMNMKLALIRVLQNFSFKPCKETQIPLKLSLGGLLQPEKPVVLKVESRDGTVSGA
Cytochrome P450 2C19 (Homo sapiens), sequence (P33261 whole entry, looked up): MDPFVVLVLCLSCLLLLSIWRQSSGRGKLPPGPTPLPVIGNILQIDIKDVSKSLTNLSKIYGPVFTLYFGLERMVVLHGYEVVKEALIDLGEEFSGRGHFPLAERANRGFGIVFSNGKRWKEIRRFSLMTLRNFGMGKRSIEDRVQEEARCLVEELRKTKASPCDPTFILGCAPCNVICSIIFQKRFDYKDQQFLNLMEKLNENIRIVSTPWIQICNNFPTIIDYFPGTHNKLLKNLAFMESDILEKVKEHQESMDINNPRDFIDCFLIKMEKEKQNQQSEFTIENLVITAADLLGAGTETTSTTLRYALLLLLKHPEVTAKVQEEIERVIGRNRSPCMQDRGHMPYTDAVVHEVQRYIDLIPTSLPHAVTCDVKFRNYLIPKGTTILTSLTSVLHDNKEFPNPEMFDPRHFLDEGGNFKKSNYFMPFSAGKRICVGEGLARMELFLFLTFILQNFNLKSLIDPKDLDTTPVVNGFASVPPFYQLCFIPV
Caspase-3 (Homo sapiens), sequence (P42574 whole entry, looked up): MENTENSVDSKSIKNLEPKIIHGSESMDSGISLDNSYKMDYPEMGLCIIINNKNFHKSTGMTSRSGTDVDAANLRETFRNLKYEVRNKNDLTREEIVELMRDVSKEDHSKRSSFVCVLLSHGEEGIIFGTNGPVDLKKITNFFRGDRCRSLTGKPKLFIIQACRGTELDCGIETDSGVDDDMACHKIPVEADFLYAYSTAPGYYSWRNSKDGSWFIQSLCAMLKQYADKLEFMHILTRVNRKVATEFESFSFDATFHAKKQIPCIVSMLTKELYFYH
Apoptosis regulator Bcl-2 (Homo sapiens), sequence (P10415 whole entry, looked up): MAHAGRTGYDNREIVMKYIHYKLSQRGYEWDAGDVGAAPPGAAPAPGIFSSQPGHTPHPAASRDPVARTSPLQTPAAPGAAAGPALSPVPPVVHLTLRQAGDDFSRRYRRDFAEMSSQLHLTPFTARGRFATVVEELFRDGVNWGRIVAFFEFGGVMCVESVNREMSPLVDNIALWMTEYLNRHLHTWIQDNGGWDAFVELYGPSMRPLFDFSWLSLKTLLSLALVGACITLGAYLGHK

With `CCOP(=O)(SC(C)CC)N1CCSC1=O` (stereo not drawn), the outcome in [1], in assay [2], in [3], in assay [4], in [5] and in assay [6] was inactive. The outcome in assay [7], in assay [8], in assay [9], in [10], in assay [11] and in [12] was inactive. Also, the molecule was classed as inactive in [14], in assay [15] and in assay [16]. Further, the AC50 in [13] is 2.56 µM (active); in [17], 19.1 µM (active); in [18] it was 17 µM (active); in assay [19] it was 16.1 µM (active).
Regarding `COc1ccc(C(=CC(=O)N2CCOCC2)c2ccc(Cl)cc2)cc1OC`, the call in [1], in assay [2], in [3], in [20], in [4] and in assay [5] was inactive. Further, the outcome in [6], in assay [7], in assay [8], in [9], in assay [10] and in assay [11] was inactive. Besides, the molecule was called inactive in [12] and in [16]. The AC50 in [13] is 0.00252 µM (active); in [14], 10.4 µM (active); in assay [15], 10.4 µM (active); in assay [17], 15.3 µM (active); in assay [18] it was 59 µM (active); in [19], 9.63 µM (active).
Regarding `C#CCC1=C(C)C(OC(=O)C2C(C=C(C)C)C2(C)C)CC1=O` (stereo not drawn), the molecule was called inactive in assay [2], in assay [3], in assay [20], in assay [5], in [6] and in assay [7]. Moreover, the result in assay [8], in [9], in [10], in assay [11], in assay [12] and in assay [14] was inactive. The result in assay [15], in assay [16] and in [19] was inactive. Also, the AC50 was 81.1 µM (active) in assay [4], 12.1 µM (active) in assay [13], 73.3 µM (active) in [17] and 49.8 µM (active) in assay [18].

For orientation: AC50 means the concentration at which the activity in the assay is half-maximal.
